Reference: PubChem BioAssay (Tox21)
Results filed as inconclusive are left out. The source made the active and inactive calls. Calls come from the whole dose curve; as a rule, active = well fitted curve in the direction sought with a large enough effect in the repeat runs; inconclusive = weak or mixed curves; inactive = no such curve, though single readings can be large; an effect the other way counts as inactive or inconclusive.

Experiments:
[1] = qHTS RealTime-Glo MT Cell Viability Assay in HepG2 cells - 40 hour (AID 1224870); note: nearly all actives have a fitted effect of over 50% in size
How it was run: (§1)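 HepG2 cells (600/well) mixed with RealTime-Glo MT reagent, settled 5 h at 37 C/5% CO2 before compound addition. Nonlytic NanoLuc luminescence from viable-cell prosubstrate reduction read repeatedly during 40 h treatment at 37 C.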

[2] = A CellTox Green Cytotoxicity Assay to monitor cytotoxicity in HEK293 cells - 40 hour (AID 1224871); note: nearly all actives have a fitted effect of over 45% in size; note: potency is the fitted concentration of half-maximal effect
How it was run: (§2)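 Dead-cell fluorescence measured kinetically: asymmetric cyanine dye, HEK293, 600 cells/well, 5 h settle, 23 nL cpd/DMSO, 37 C, reads 0–40 h every 8 h.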

[3] = qHTS RealTime-Glo MT Cell Viability Assay in HEK293 cells - 16 hour (AID 1224872); note: top concentration of the series differs between compounds; nearly all actives have a fitted effect of over 50% in size
How it was run: (§3)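 Cells + reagent dispensed (600 cells/well, HEK293) → 5 h at 37 C/5% CO2 → 23 nL compound in DMSO pinned → 40 h at 37 C → luminescence read at 0, 8, 16, 24, 32, 40 h.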

[4] = qHTS RealTime-Glo MT Cell Viability Assay in HepG2 cells - 8 hour (AID 1224873); note: nearly all actives have a fitted effect of over 55% in size
How it was run: as §1

[5] = qHTS RealTime-Glo MT Cell Viability Assay in HEK293 cells - 40 hour (AID 1224874); settings: RealTime-Glo luminescence; max response: stronger effect = lower value; note: nearly all actives have a fitted effect of over 50% in size
How it was run: (§4)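 600 HEK293 cells per well, dispensed already mixed with RealTime-Glo MT reagents. Compound dosing came 5 h later. The same wells were read for luminescence at 0, 8, 16, 24, 32 and 40 h of exposure at 37 C.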

[6] = A CellTox Green Cytotoxicity Assay to monitor cytotoxicity in HEK293 cells - 24 hour (AID 1224875); note: nearly all actives have a fitted effect of over 45% in size; note: potency is the fitted concentration of half-maximal effect
How it was run: as §2

[7] = A CellTox Green Cytotoxicity Assay to monitor cytotoxicity in HepG2 cells - 16 hour (AID 1224876); note: nearly all actives have a fitted effect of over 45% in size; note: potency is the fitted concentration of half-maximal effect
How it was run: (§5)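 First, HepG2 cells (600/well) mixed with reagent were plated; second, after 5 h at 37 C they received compounds via pintool; third, fluorescence was measured at 0 h through 40 h at 8 h intervals.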

[8] = qHTS RealTime-Glo MT Cell Viability Assay in HepG2 cells - 32 hour (AID 1224877); note: nearly all actives have a fitted effect of over 55% in size
How it was run: (§6)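 Real-time, nonlytic viability: 600 HepG2 cells/well mixed with NanoLuc enzyme plus prosubstrate; 5 h settle, compound (DMSO) added by pintool; luminescence monitored over 40 h at 37 C.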

[9] = A CellTox Green Cytotoxicity Assay to monitor cytotoxicity in HepG2 cells - 24 hour (AID 1224878); note: nearly all actives have a fitted effect of over 45% in size; note: potency is the fitted concentration of half-maximal effect
How it was run: as §5

[10] = A CellTox Green Cytotoxicity Assay to monitor cytotoxicity in HepG2 cells - 40 hour (AID 1224879); note: nearly all actives have a fitted effect of over 40% in size; note: potency is the fitted concentration of half-maximal effect
How it was run: as §5

[11] = qHTS RealTime-Glo MT Cell Viability Assay in HEK293 cells - 0 hour (AID 1224880)
How it was run: as §4

[12] = A CellTox Green Cytotoxicity Assay to monitor cytotoxicity in HEK293 cells - 32 hour (AID 1224881); note: nearly all actives have a fitted effect of over 40% in size; note: potency is the fitted concentration of half-maximal effect
How it was run: as §2

[13] = A CellTox Green Cytotoxicity Assay to monitor cytotoxicity in HepG2 cells - 0 hour (AID 1224882); note: nearly all actives have a fitted effect of over 35% in size; note: potency is the fitted concentration of half-maximal effect
How it was run: as §5

[14] = A CellTox Green Cytotoxicity Assay to monitor cytotoxicity in HepG2 cells - 32 hour (AID 1224883); note: nearly all actives have a fitted effect of over 50% in size; note: potency is the fitted concentration of half-maximal effect
How it was run: as §5

[15] = A CellTox Green Cytotoxicity Assay to monitor cytotoxicity in HEK293 cells - 8 hour (AID 1224884); note: nearly all actives have a fitted effect of over 35% in size
How it was run: as §2

[16] = qHTS RealTime-Glo MT Cell Viability Assay in HepG2 cells - 16 hour (AID 1224885); note: nearly all actives have a fitted effect of over 50% in size
How it was run: as §6

[17] = qHTS RealTime-Glo MT Cell Viability Assay in HEK293 cells - 24 hour (AID 1224886)
How it was run: as §3

[18] = qHTS RealTime-Glo MT Cell Viability Assay in HEK293 cells - 8 hour (AID 1224887)
How it was run: as §4

[19] = A CellTox Green Cytotoxicity Assay to monitor cytotoxicity in HEK293 cells - 16 hour (AID 1224888); note: nearly all actives have a fitted effect of over 35% in size; note: potency is the fitted concentration of half-maximal effect
How it was run: as §2

[20] = qHTS RealTime-Glo MT Cell Viability Assay in HepG2 cells - 0 hour (AID 1224889); note: nearly all actives have a fitted effect of over 50% in size
How it was run: as §6
% is set by controls: 0 for no effect and ±100 for the full control effect.

CC1(C)C(=O)NC(=O)N1CO
inactive: Potency [1] | Potency [2] | Potency [3] | outcome [4] | max response [5] 9.14% | Potency [6] | Potency [7] | Potency [8] | Potency [9] | Potency [10] | Potency [11] | Potency [12] | Potency [13] | Potency [14] | Potency [15] | outcome [16] | Potency [17] | Potency [18] | Potency [19] | Potency [20]

CC(C)NC(=O)c1ccccc1N
inactive: Potency [1] | Potency [2] | Potency [3] | outcome [4] | max response [5] 0.226% | Potency [6] | Potency [7] | Potency [8] | Potency [9] | Potency [10] | Potency [11] | Potency [12] | Potency [13] | Potency [14] | outcome [16] | Potency [17] | Potency [18] | Potency [19] | Potency [20]

CC(C)CCCCCCCOC(=O)c1ccc(C(=O)OCCCCCCCC(C)C)c(C(=O)OCCCCCCCC(C)C)c1
inactive: Potency [1] | Potency [2] | Potency [3] | outcome [4] | max response [5] 11.4% | Potency [6] | Potency [7] | Potency [8] | Potency [9] | Potency [10] | Potency [11] | Potency [12] | Potency [13] | Potency [14] | Potency [15] | outcome [16] | Potency [17] | Potency [18] | Potency [19] | Potency [20]

CC(C)C/C=C(\C=O)c1ccccc1
inactive: Potency [1] | Potency [2] | Potency [3] | outcome [4] | max response [5] 10% | Potency [6] | Potency [7] | Potency [8] | Potency [9] | Potency [10] | Potency [11] | Potency [12] | Potency [13] | Potency [14] | Potency [15] | outcome [16] | Potency [17] | Potency [18] | Potency [19] | Potency [20]

CCCCCCCCCCCCSCCOCCO
inactive: Potency [1] | Potency [2] | Potency [3] | outcome [4] | max response [5] -17.3% | Potency [6] | Potency [7] | Potency [8] | Potency [9] | Potency [10] | Potency [11] | Potency [12] | Potency [13] | Potency [14] | Potency [15] | outcome [16] | Potency [17] | Potency [18] | Potency [19] | Potency [20]

CCOCCn1c(N2CCCN(C)CC2)nc2ccccc21
inactive: Potency [1] | Potency [2] | Potency [3] | outcome [4] | max response [5] -3.4% | Potency [6] | Potency [7] | Potency [8] | Potency [9] | Potency [10] | Potency [11] | Potency [12] | Potency [13] | Potency [14] | Potency [15] | outcome [16] | Potency [17] | Potency [18] | Potency [19] | Potency [20]

CCC(=O)O[C@]1(C(=O)COC)[C@@H](C)C[C@H]2[C@@H]3CCC4=CC(=O)C=C[C@]4(C)C3(F)[C@@H](O)C[C@@]21C (stereo partly specified)
inactive: Potency [1] | Potency [2] | Potency [3] | outcome [4] | max response [5] -19.2% | Potency [6] | Potency [7] | Potency [8] | Potency [9] | Potency [10] | Potency [11] | Potency [12] | Potency [13] | Potency [14] | outcome [16] | Potency [17] | Potency [18] | Potency [19] | Potency [20]

[O-][n+]1ccc(Cl)cc1
inactive: Potency [1] | Potency [2] | Potency [3] | outcome [4] | max response [5] 17.4% | Potency [6] | Potency [7] | Potency [8] | Potency [9] | Potency [10] | Potency [11] | Potency [12] | Potency [13] | Potency [14] | Potency [15] | outcome [16] | Potency [17] | Potency [18] | Potency [19] | Potency [20]

COc1cc(C)c(Cc2cnc(N)nc2N)cc1OC
inactive: Potency [1] | Potency [2] | Potency [3] | outcome [4] | max response [5] 5.82% | Potency [6] | Potency [7] | Potency [8] | Potency [9] | Potency [10] | Potency [11] | Potency [12] | Potency [13] | Potency [14] | Potency [15] | outcome [16] | Potency [17] | Potency [18] | Potency [19] | Potency [20]

CCCCCCCCCCCCCCCCN
inactive: Potency [1] | Potency [3] | outcome [4] | max response [5] 11.5% | Potency [8] | Potency [11] | outcome [16] | Potency [17] | Potency [18] | Potency [20]
active: Potency [2] 12 µM | Potency [6] 10.7 µM | Potency [7] 23.9 µM | Potency [9] 21.3 µM | Potency [10] 23.9 µM | Potency [12] 16.9 µM | Potency [13] 21.3 µM | Potency [14] 23.9 µM | Potency [19] 19 µM

C=CC(O)CCCCC (stereo unspecified)
inactive: Potency [1] | Potency [2] | Potency [3] | outcome [4] | max response [5] 0.0439% | Potency [6] | Potency [7] | Potency [8] | Potency [9] | Potency [10] | Potency [11] | Potency [12] | Potency [13] | Potency [14] | Potency [15] | outcome [16] | Potency [17] | Potency [18] | Potency [19] | Potency [20]

O=C(O)c1ccncc1
inactive: Potency [1] | Potency [2] | Potency [3] | outcome [4] | max response [5] 9.67% | Potency [6] | Potency [7] | Potency [8] | Potency [9] | Potency [10] | Potency [11] | Potency [12] | Potency [13] | Potency [14] | Potency [15] | outcome [16] | Potency [17] | Potency [18] | Potency [19] | Potency [20]

NC(=O)c1ccccc1
inactive: Potency [1] | Potency [2] | Potency [3] | outcome [4] | max response [5] 1.7% | Potency [6] | Potency [7] | Potency [8] | Potency [9] | Potency [11] | Potency [12] | Potency [13] | Potency [14] | Potency [15] | outcome [16] | Potency [17] | Potency [18] | Potency [19] | Potency [20]
